About 1,500 (0.42%) of roughly 360,000 compounds were called active. Rule as the data show it: active = inhibition above about 13% (passing the limit was not always enough); inactive = the rest. The entries come from a sample that favours actives as a whole.
Target: Lon protease (Escherichia coli (strain K12)) (UniProt P0A9M0)
Experiment: inhibitors of E. coli Lon protease, primary screen, biochemical, fluorescence polarization (AID 602123);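 also: 0% = enzyme with probe and DMSO and 100% = no enzyme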
Conditions: purified E. coli Lon protease, at 7.94 µM, active compounds read high

Sequence of Lon protease (Escherichia coli (strain K12)) (P0A9M0 whole entry, looked up): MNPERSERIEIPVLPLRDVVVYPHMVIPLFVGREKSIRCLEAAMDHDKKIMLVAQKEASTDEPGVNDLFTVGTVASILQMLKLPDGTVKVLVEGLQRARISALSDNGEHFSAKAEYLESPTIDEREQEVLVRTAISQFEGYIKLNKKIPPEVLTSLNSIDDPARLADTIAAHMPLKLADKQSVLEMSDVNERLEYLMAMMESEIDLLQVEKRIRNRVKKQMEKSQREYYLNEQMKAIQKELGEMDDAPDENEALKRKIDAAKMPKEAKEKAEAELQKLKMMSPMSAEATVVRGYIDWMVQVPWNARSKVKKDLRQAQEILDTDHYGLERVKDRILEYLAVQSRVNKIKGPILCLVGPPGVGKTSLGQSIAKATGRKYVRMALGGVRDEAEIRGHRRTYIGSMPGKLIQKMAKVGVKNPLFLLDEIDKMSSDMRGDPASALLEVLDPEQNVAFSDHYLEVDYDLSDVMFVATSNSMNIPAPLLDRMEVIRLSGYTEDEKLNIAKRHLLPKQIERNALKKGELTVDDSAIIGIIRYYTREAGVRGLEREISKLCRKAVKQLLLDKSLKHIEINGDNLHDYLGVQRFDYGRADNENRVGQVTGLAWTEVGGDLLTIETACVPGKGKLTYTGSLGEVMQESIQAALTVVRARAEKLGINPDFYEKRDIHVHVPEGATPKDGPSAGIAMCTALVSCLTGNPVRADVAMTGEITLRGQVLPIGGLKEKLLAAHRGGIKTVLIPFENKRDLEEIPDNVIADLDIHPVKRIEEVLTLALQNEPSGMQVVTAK

Row | Structure (SMILES) | inhibition
1 | CCCCOCCCNC(=O)C[C@@H]1C[C@@]2(C(=O)OC)CCCCC=C2N(CCC2=CCCCC2)C1=O | 14.4% (active)
2 | Cc1cc2c(cc1C)[n+](C)cn2CC(O)COCC1CC=CCC1 (stereo not drawn) | 4.81% (inactive)
3 | Cc1cc(C)n(Cc2cnc(N3CCOCC3)s2)n1 | -9.37% (inactive)
4 | Oc1ccc(N=Cc2sc3ccccc3c2Cl)cc1 | 32.3% (active)
5 | COc1nc(N(C)C)nc(N2CC(=O)N(CCNS(=O)(=O)c3ccc(C)cc3)C2=N)n1 | -0.47% (inactive)
6 | O=S(=O)(/N=C(/Nc1ccccc1)c1ccccc1)c1cccs1 | 5.92% (inactive)
7 | CCOC(=O)C1(C(F)(F)F)N=C(N(C)C)OC(N(C)C)=N1 | 1.25% (inactive)
8 | CCNC(=S)N1CCN(S(=O)(=O)c2ccc(Cl)s2)CC1 | 3.82% (inactive)
9 | CN(C)c1ccc(Nc2c3c4c(cccc4n(C)c2=O)C(=O)c2ccccc2-3)cc1 | 48.2% (active)
10 | Brc1ccc(C2=CC(c3ccco3)n3ncnc3N2)cc1 (stereo not drawn) | 189% (active)
11 | COc1ccccc1Oc1ccc(N2CC(C(=O)OCC(=O)c3ccc(F)cc3)CC2=O)cc1 (stereo not drawn) | 2.52% (inactive)
12 | COC(=O)CSc1ccc2nnc(CCNS(=O)(=O)c3ccc(C)cc3)n2n1 | -1.61% (inactive)
13 | COc1ccc(N2CCN(S(=O)(=O)CCNC(=O)C34CC5CC(CC(C5)C3)C4)CC2)cc1 | -6.65% (inactive)
14 | O=C(CN1CCN(S(=O)(=O)c2cccc(Cl)c2)CC1)N1CCCCC1 | -0.39% (inactive)
15 | Cc1ccc(N=C2SCCCN2C(=O)c2cccc(N3C(=O)CCC3=O)c2)cc1Cl | 1.67% (inactive)
16 | CCCCCc1ccc(-c2ccc(C(=O)O)cc2)nc1 | -2.2% (inactive)
17 | O=S(=O)(N1CCOCC1)N1CCN(c2ccccc2F)CC1 | 3.92% (inactive)
18 | Cn1cc(CCC(=O)N2CCCC(C(=O)c3ccc(C(C)(C)C)cc3)C2)cn1 (stereo not drawn) | -1.82% (inactive)
19 | CCN1C(=O)[C@H]2[C@@H](c3ccc(-c4ccc(F)cc4)cc3)N[C@@](Cc3ccccc3)(C(=O)OC)[C@H]2C1=O | -0.32% (inactive)
20 | c1ccc(C(=NNc2nc3ccccc3s2)c2ccccn2)cc1 | 131% (active)
21 | C[C@H]1CN([C@@H](C)CO)C(=O)CCCn2cc(nn2)CO[C@@H]1CN(C)S(=O)(=O)c1ccc(-n2cccn2)cc1 | 7.06% (inactive)
22 | COCCn1c(N)c(NCc2ccccc2)c(=O)[nH]c1=O | 31.1% (active)
23 | COc1c(C(C)C)oc2cc3oc(=O)ccc3cc12 | 0.79% (inactive)
24 | CCN(CC)C(=O)CN(c1cccc(OC)c1)S(=O)(=O)c1ccc(C)cc1 | -0.24% (inactive)
25 | CN(C)Cc1c(C(=O)N/N=C/c2ccccc2OCc2ccc(F)cc2)nnn1-c1nonc1N | 18.9% (active)
26 | CS(=O)(=O)N(C(=O)NC(=O)NC1CCS(=O)(=O)C1)C1CCCCC1 (stereo not drawn) | -6.98% (inactive)

Row | Structure (SMILES) | inhibition
27 | COCCn1c(N)c(N(Cc2ccccc2)C(=O)C2CCCCC2)c(=O)[nH]c1=O | -5.01% (inactive)
28 | COc1ccc(C)cc1NC(=O)CCS(=O)(=O)c1cccc2nonc12 | -0.09% (inactive)
29 | COc1ccc(S(=O)(=O)N2CCOCC2)cc1NC(=O)CSc1cc(C)ccc1C | -9.45% (inactive)
30 | CCCn1nc(C(=O)OCc2nc(N)nc(Nc3ccccc3C)n2)c2ccccc2c1=O | -13.7% (inactive)
31 | CC(C)Oc1ccc(/C=N/NC(=O)c2nnn(-c3nonc3N)c2CN(C)C2CCCCC2)cc1 | 1.38% (inactive)
32 | CCc1ccc(NC(=O)C(=O)N/N=C(\C)CC(=O)NCCOC)cc1 | 28.6% (active)
33 | O=C1c2ccccc2C(=O)c2c1cccc2N1CCN(CCO)CC1 | 17.6% (active)
34 | COc1ccc(C(=O)CCc2ccccc2O)c(OC)c1 | -6.58% (inactive)
35 | CC1(C)OC(=O)C(=CSc2ccc(C(C)(C)C)cc2)C(=O)O1 | -7.26% (inactive)
36 | Cc1ccc2nc(-c3ccco3)c(Cc3cccc(Cl)c3)n2c1 | -7.22% (inactive)
37 | CSc1ccc(C(=O)C2CCCN(C(=O)c3ccc(C)nc3)C2)cc1 (stereo not drawn) | -8.1% (inactive)
38 | COc1ccc(/C=C/CN2CCCC(C(=O)c3cc(F)ccc3F)C2)cc1 (stereo not drawn) | -0.58% (inactive)
39 | COc1c(C(=O)N2CCCC2)ccc2ccccc12 | -2.3% (inactive)
40 | Cc1ccc(S(=O)(=O)N2CCC(C(=O)OCC(=O)N(C)c3ccccc3)CC2)cc1C | -4.62% (inactive)
41 | CC(C)C(=O)Nc1nnc(Sc2ccc(N(C)C)cc2)s1 | -6.47% (inactive)
42 | COC(=O)C[n+]1cccc2ccccc21 | 99.9% (active)
43 | COc1ccc(NC(=O)CN2C(=O)COc3ccc(S(=O)(=O)N4CCOCC4)cc32)c(OC)c1 | -3.19% (inactive)
44 | COc1cc(NC(=O)COC(=O)c2cnc(C)cn2)c(C)cc1[N+](=O)[O-] | -4.63% (inactive)
45 | O=C(COC(=O)C12CC3CC(CC(O)(C3)C1)C2)NC12CC3CC(CC(C3)C1)C2 | 14.8% (active)
46 | COc1ccc(-c2cc(NC(C)=O)c3ncc(-c4cc(OC)c(OC)c(OC)c4)n3c2)cn1 | 2.07% (inactive)
47 | CC(C)(C)OC(=O)N1CCC(C(=O)NNC(=O)c2ccc(Cl)cc2Cl)CC1 | -1.59% (inactive)
48 | COc1cc(NC(=O)Nc2ccc(C)cc2)cc([N+](=O)[O-])c1 | -13% (inactive)
49 | COCc1cc(C(C)=O)ccc1OC | -3.49% (inactive)
50 | COCCNC(=O)CN(Cc1ccco1)C(=O)CCC(=O)Nc1nccs1 | -1.88% (inactive)
51 | CCC(=O)c1ccc(OCC(=O)N(CC)CC2COc3ccccc3O2)cc1 (stereo not drawn) | 5.37% (inactive)
52 | c1ccc(Cc2c(-c3ccco3)nc3c4ccccc4ccn23)cc1 | -7.97% (inactive)

Row | Structure (SMILES) | inhibition
53 | CCC(C)c1ccc(NC(=S)NCc2ccccn2)cc1 (stereo not drawn) | 0.44% (inactive)
54 | Cc1sc(NC(=S)NC(=O)c2cccs2)nc1-c1ccc(CC(C)C)cc1 | -2.21% (inactive)
55 | C[C@@H]1CN([C@H](C)CO)C(=O)CCCn2nncc2CO[C@@H]1CN(C)C(=O)OCc1ccccc1 | -12.2% (inactive)
56 | C/C(CC(=O)Nc1ccc(Cl)cc1)=N\NC(=O)C(=O)NCCO | -5.9% (inactive)
57 | CC1(C)OC(=O)C(=CNC(CO)C(=O)O)C(=O)O1 (stereo not drawn) | 17.8% (active)
58 | CCN1CCN(C2CCCCC2NS(=O)(=O)c2ccc(Cl)cc2)CC1 (stereo not drawn) | -11.9% (inactive)
59 | O=C(/C=C/c1cccc(C(F)(F)F)c1)N1CCN(c2ccccn2)CC1 | 8.73% (inactive)
60 | COCC(C)NC(=O)CSc1nc2nn(-c3ccccc3)c(=O)c-2c2n1CCCCC2 (stereo not drawn) | 8.05% (inactive)
61 | COc1ccc(C2=CC(c3cccc(OC)c3)n3nnnc3N2)cc1 (stereo not drawn) | 16.1% (active)
62 | c1ccc(CSc2nnc(-c3ccco3)c(-c3ccco3)n2)cc1 | 86.1% (active)
63 | CN1CCN(S(=O)(=O)c2ccc(N3CCN(S(=O)(=O)c4cccs4)CC3)nc2)CC1 | -1.23% (inactive)
64 | CCCS(=O)(=O)N1CCC(C(=O)NCCCN(C)Cc2ccccc2)CC1 | -3.31% (inactive)
65 | Cc1c(/C=N/N2C(=O)C3C4C=CC(C4)C3C2=O)c2ccccc2n1C (stereo not drawn) | 0.26% (inactive)
66 | Cc1cccc(C)c1N1CCN(S(=O)(=O)N2CCOCC2)CC1 | 21.5% (active)
67 | Cc1cc(OCC(=O)N(C)c2c(N)n(Cc3ccccc3)c(=O)[nH]c2=O)c(C(C)C)cc1Cl | -1.64% (inactive)
68 | O=C(OC1CCOC1=O)c1ccc(-c2nc3ccccc3s2)s1 (stereo not drawn) | -3.38% (inactive)
69 | COc1ccc(COC(=O)N/N=C(\C)CC(=O)Nc2ccc(Cl)cc2)cc1 | 9.08% (inactive)
70 | O=C(CN1CCCSc2ccccc21)N1CCN(S(=O)(=O)c2cccc(F)c2)CC1 | 19.9% (active)
71 | CCOC(=O)N1CCN(C(=O)C[C@@H]2C[C@@]3(C(=O)OC)CCCCC=C3N(CCC3=CCCCC3)C2=O)CC1 | 4.15% (inactive)
72 | CC(C)Oc1ccccc1C(=O)NC(CO)C(=O)O (stereo not drawn) | -0.19% (inactive)
73 | CC1CN(Cc2nc3c(c(=O)n(C)c(=O)n3C)n2Cc2cccc(Cl)c2)CC(C)O1 (stereo not drawn) | -2.4% (inactive)
74 | CCOc1ccc(NC(=O)C2CCN(C(=O)N3CCOc4ccccc43)CC2)cc1 | -11.2% (inactive)
75 | CSc1ccccc1NC(=O)Cc1ccc(Br)cc1 | 3.49% (inactive)
76 | COc1ccc(-c2ocnc2C(=O)Nc2ccc3c(c2)CCC3)cc1 | 11.4% (inactive)
77 | CCN(CCCCOC(=O)c1ccc(OC)c(OC)c1)C(C)Cc1ccc(OC)cc1 (stereo not drawn) | -2.66% (inactive)
78 | CCOC(=O)NC(=O)C(=CNc1cccc(OC)c1)C(=O)NC(=O)OCC | -2.26% (inactive)

Source: PubChem BioAssay AID602123 (The Scripps Research Institute Molecular Screening Center, 2011)
